Assay results reported in PubChem BioAssay (NCI).
The panel holds about 83,000 compounds, 20% with a hit somewhere; the sample as a whole holds those more often.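 A percent growth of 40 corresponds to 60% growth inhibition; 0 means no net growth; -100 means all cells died. Active threshold: below 10.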 Unmarked numbers belong to inactive results. Calls of active or inactive are those of the source.

Tested on: PC-3 prostate
Experiment: NCI-60 one-dose screen, 48 h (100 = growth as untreated, 0 = no growth, -100 = all killed)
Conditions: 10 µM unless noted

SMILES	growth
CCCCCCCCN(CCCCCCCC)C(=O)CCl	85.6%
O=C(Nc1ccc(-n2ccc3c(NC(=O)c4ccccc4)nccc32)cc1)c1ccc(N2CCOCC2)c(C(F)(F)F)c1	35.7%
O=C1/C(=C/c2ccccc2)SC(=Nc2ccccc2)N1Nc1ccccc1	9.43% (active)
C[N+](C)(C)CC(=O)N/N=C\c1ccco1	95.8%
CC(C)CCSc1nc(-c2ccc(F)cc2)c(C#N)c(N2CCN(C)CC2)n1	65%
CC(=O)Oc1c(Cl)c(Cl)c(Cl)c(Cl)c1Cl	91.1%
CN(C)c1nc(-c2cccs2)n2nc(-c3ccc(Cl)cc3)cc2n1	47.1%
COc1nccc2c(Sc3ccccc3)nc(N)nc12	84.7%
c1cn2cc(-c3ccc4ncn(C5CCCCC5)c4c3)nc(-c3ccc4c(c3)ncn4C3CCCCC3)c2n1	-64.1% (active)
CCc1onc(-c2ccc(OC)cc2)c1-c1ccccc1OCCN(CC)CC	75.1%
CCN(CCC#N)c1ccccc1	90.8%
S=C(S)Oc1cccc2cccnc12	84.7%
COc1ccccc1CNCCCN1C(=O)c2ccc3c4c(ccc(c24)C1=O)C(=O)N(CCCNCCCN)C3=O	18.7%
CC(C)c1ccc(-c2cnc3nonc3n2)cc1	19.3%
CN1CCCN(CCNc2nccc(-c3c(-c4cccc(O)c4)nc4sccn34)n2)S1(=O)=O	30.3%
COc1ccccc1CNCCCN1C(=O)c2ccc3c4c(ccc(c24)C1=O)C(=O)N(CCCCNCCCN)C3=O	43.7%
